Compounds with a hit are over-represented: about 19% of the library has one in this group of screens.
S-ASM inh – Inhibitors of Secretory Acid Sphingomyelinase (S-ASM): qHTS. Potency, µM (titrated, usually from 57.5 µM), usual class: inhibitors. hit rate 0.006% among 340,000. placental ASM, HMU-PC fluorogenic substrate, 60 min. Sphingomyelin phosphodiesterase (Homo sapiens), P17405. AID 504937, 2011
Target sequence (P17405 47-631 limits assumed): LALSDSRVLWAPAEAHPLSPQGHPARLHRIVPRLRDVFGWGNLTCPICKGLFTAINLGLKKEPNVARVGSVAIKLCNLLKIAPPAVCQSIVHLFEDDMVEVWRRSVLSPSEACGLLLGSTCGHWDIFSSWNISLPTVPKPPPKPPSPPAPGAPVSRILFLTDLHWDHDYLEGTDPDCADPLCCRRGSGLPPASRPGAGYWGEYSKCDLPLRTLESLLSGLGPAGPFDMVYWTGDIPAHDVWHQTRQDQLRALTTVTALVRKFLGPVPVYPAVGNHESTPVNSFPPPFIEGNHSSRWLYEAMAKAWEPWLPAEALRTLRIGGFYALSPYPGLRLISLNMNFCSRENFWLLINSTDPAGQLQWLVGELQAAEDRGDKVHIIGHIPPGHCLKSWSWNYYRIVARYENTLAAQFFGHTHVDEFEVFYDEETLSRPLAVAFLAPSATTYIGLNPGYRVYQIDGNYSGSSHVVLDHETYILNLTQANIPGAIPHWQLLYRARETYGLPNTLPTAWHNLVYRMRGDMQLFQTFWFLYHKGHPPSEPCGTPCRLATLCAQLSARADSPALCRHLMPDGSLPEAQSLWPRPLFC
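qHTS format. ASM enzyme prepared from human placenta hydrolyses the fluorogenic substrate HMU-PC0 (9 uM final) over 60 min at 37 °C after a 10 min compound preincubation.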
TGFb SMAD3 inh – qHTS for Inhibitors of TGF-b; HepG2 CAGA-GFP TGF-b/SMAD3 reporter, GFP fluorescence, 18 h; TGF-beta stimulated, 500 pg/mL final; Potency, µM (series often up to 46.1 µM), usual class: inhibitors; hit rate 1.2% among 410,000; AID 588855, 2011; also: nearly all actives have a fitted effect of over 65% in size
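GFP signal (ex488/em500-530) from TGF-beta-stimulated HEPG2 CAGA-GFP cells, 500 pg/mL final, 18 h at 37 degrees C in DMEM plus 1% FBS, normalized to unstimulated and DMSO-stimulated controls.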
DT40 TDP1 no CPT – qHTS for Inhibitors of human tyrosyl-DNA phosphodiesterase 1 (TDP1): qHTS in cells in absence of CPT; DT40 Tdp1-/- hTDP1 cells, no CPT, ATP luminescence, 48 h; Potency, µM (top dose mostly 46.2 µM), most hits filed as inhibitors; hit rate 15% among 420,000; also: nearly all actives have a fitted effect of over 55% in size
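Luminescent ATP content (CellTiter-Glo) served as the growth readout. Knockout chicken DT40 cells expressing human TDP1 were exposed to compounds without camptothecin for a minimum 48 hr at 37 °C.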
DT40 TDP1 CPT – qHTS for Inhibitors of human tyrosyl-DNA phosphodiesterase 1 (TDP1): qHTS in cells in presence of CPT; chicken DT40 Tdp1-/-;hTDP1 cells + 20 nM CPT, ATP luminescence, 48 h; Potency, µM (top dose mostly 46.2 µM), hits mostly inhibitors; hit rate 12% among 420,000; AID 686979, 2013; also: nearly all actives have a fitted effect of over 55% in size
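Chicken DT40 Tdp1-/- cells complemented with human TDP1, 400 cells/well, exposed to compounds plus 20 nM camptothecin for at least 48 h at 37 C; viability read as ATP content by CellTiter-Glo luminescence.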
HepG2 viability – qHTS for Inhibitors of TGF-b: Cytotox Counterscreen. HepG2 CAGA-GFP viability, ATP luminescence, 18 h. hit rate 0.76% among 410,000. AID 588856, 2011. Potency, µM (top dose mostly 46.1 µM), usual class: cytotoxic
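HepG2 CAGA-GFP cells (1000/well, DMEM with 1% FBS) received compound, then TGF-beta at 500 pg/mL final, and were incubated 18 hours at 37 degrees C. Viability was read by CellTiter-Glo luminescence. Media-only wells were set as complete cell-killing and DMSO as no toxicity.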
IL1B secr inh – qHTS for Inhibitors of Inflammasome Signaling: IL-1-beta AlphaLISA Primary Screen; THP-1 LPS/ATP IL-1B secretion, AlphaLISA, 16 h; stronger effect = lower value; activity change, % at 57.5 µM; hit rate 4.7% among 360,000; in the data active = activity change below about -50%; inconclusive = mostly about -30% to -49%
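Secreted IL-1B measured by AlphaLISA bead assay after 16 h compound exposure of THP-1 cells; compounds (final up to 57.5 uM) added 1 h before LPS (250 ng/mL) and ATP (1.25 mM) stimulation; lower signal means less secretion.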
Of the large screens only hits and unclear results are named; the others gave an inactive call. Unless noted, calls follow the shape of the dose curve; as a rule, active = well fitted curve in the direction sought with a large enough effect; inconclusive = small, poorly fitted or top-dose-only effect, or another doubt; inactive = no such curve, though single readings can be large; an effect the other way counts as inactive or inconclusive.

O=C(c1cnn2c1NC(c1ccc(Br)cc1)CC2C(F)(F)F)N1CCN2CCCC2C1 (stereo not given)	TGFb SMAD3 inh inconclusive, DT40 TDP1 no CPT inconclusive, DT40 TDP1 CPT 18.4µM
O=C(c1ccc(Cl)nc1)N1CCC(Cc2ccccc2)CC1	IL1B secr inh inconclusive
O=C(NCC(c1cccs1)N1CCOCC1)c1ccc(Cl)nc1 (stereo not given)	none
COc1ccc(C[C@H]2CN3C(=NC[C@@H]3C(C)C)N2CCNC(=O)CCC2CCCCC2)cc1	DT40 TDP1 no CPT 7.3µM, DT40 TDP1 CPT 8.2µM, IL1B secr inh -56
O=C(O)C1=CC[C@@H](c2ccc(Cl)cc2)N(S(=O)(=O)c2ccc(Cl)cc2)C1	none
COc1ccc(-c2csc3nc(C)nc(N4CCC(C)CC4)c23)cc1OC	DT40 TDP1 no CPT 18µM, DT40 TDP1 CPT 21µM
CC(NC=O)c1nc2ccccc2n1CCc1ccccc1 (stereo not given)	DT40 TDP1 no CPT inconclusive, DT40 TDP1 CPT inconclusive
CCOC(=O)/C(=C/c1cn(C)c2ccccc12)NC(=O)c1ccccc1	DT40 TDP1 no CPT inconclusive
Cc1cccc(-c2c3c(=O)n(C)c(=O)n(C)c3cn2CCO)c1	none
O=C(COC(=O)c1ccccc1OCc1cccc(Br)c1)Nc1ccc(Br)cc1	DT40 TDP1 no CPT inconclusive, DT40 TDP1 CPT inconclusive (no result: S-ASM inh, IL1B secr inh)
COc1ccc(-c2cc(C(=O)N3CCCCCC3)c3ccccc3n2)c(OC)c1	DT40 TDP1 no CPT 12µM, DT40 TDP1 CPT inconclusive, IL1B secr inh inconclusive
CCOc1ccc(C(C)=O)cc1COC(=O)c1ccccc1C(=O)N(C)Cc1ccccc1	DT40 TDP1 no CPT 7.3µM, DT40 TDP1 CPT 18µM, IL1B secr inh inconclusive
O=C1c2ccccc2CCC12OC2c1ccncc1 (stereo not given)	DT40 TDP1 no CPT 2.91µM (no result: S-ASM inh)
O=C1/C(=C\c2ccc(O)cc2)SC(=S)N1Cc1ccccc1	S-ASM inh inconclusive, TGFb SMAD3 inh inconclusive, DT40 TDP1 no CPT inconclusive, DT40 TDP1 CPT inconclusive, IL1B secr inh -95.9
CCN(CC)S(=O)(=O)c1ccc(N2CCCCC2)c(NC(=O)/C=C/c2cc(OC)c(OC)c(OC)c2)c1	DT40 TDP1 no CPT 11.6µM, DT40 TDP1 CPT inconclusive
Cc1ccc(CNC(=O)C(=O)NCC2OCCN2S(=O)(=O)c2ccc3c(c2)OCCO3)cc1 (stereo not given)	DT40 TDP1 CPT 26µM
COc1ccc(NC(=O)CSc2nnnn2C2CCCCC2)cc1	none
O=C1c2ccccc2-c2onc3ccc(N4CCCC4)c1c23	TGFb SMAD3 inh inconclusive, DT40 TDP1 no CPT 26µM, DT40 TDP1 CPT inconclusive, IL1B secr inh inconclusive
Cc1cc(F)ccc1S(=O)(=O)Nc1ccc2oc3c(c2c1)CC(C)CC3 (stereo not given)	TGFb SMAD3 inh inconclusive, DT40 TDP1 no CPT inconclusive, DT40 TDP1 CPT inconclusive (no result: S-ASM inh, IL1B secr inh)
COc1cc2c(cc1OC)C(c1ccc(C)cc1)NC(=O)C2 (stereo not given)	IL1B secr inh -61
COc1ccc(Nc2cc(C(=O)NCCc3ccc(C)cc3)c3ccccc3n2)c(OC)c1	DT40 TDP1 no CPT inconclusive, DT40 TDP1 CPT inconclusive (no result: S-ASM inh, IL1B secr inh)
Cc1nc(-c2ccc(Cl)cc2)sc1CCNC(=O)c1ccco1	TGFb SMAD3 inh inconclusive, DT40 TDP1 no CPT 18µM, DT40 TDP1 CPT 21µM (no result: S-ASM inh, IL1B secr inh)
O=C(NCCO)/C(=C\c1ccc([N+](=O)[O-])o1)NC(=O)c1ccccc1	DT40 TDP1 no CPT 29µM, DT40 TDP1 CPT inconclusive
CCc1ccc(Oc2c(C(F)(F)F)oc3c(CN4CCC(C)CC4)c(O)ccc3c2=O)cc1	none (no result: S-ASM inh, IL1B secr inh)
COCCOC(=O)c1[nH]c2c(c1C)C(=O)CC(c1ccco1)C2 (stereo not given)	TGFb SMAD3 inh inconclusive, DT40 TDP1 no CPT 0.731µM, DT40 TDP1 CPT 1.03µM
Cc1ccccc1NC(=O)c1nc(S(=O)(=O)Cc2ccccc2F)ncc1Cl	TGFb SMAD3 inh 4.47µM, DT40 TDP1 no CPT 5.01µM, DT40 TDP1 CPT 1.26µM, HepG2 viability 5.62µM (no result: S-ASM inh, IL1B secr inh)
O=C(CSc1nc(=O)n(CCCN2CCOCC2)c2c1CCC2)Nc1ccccc1F	TGFb SMAD3 inh inconclusive
O=C(CNC(=O)C(c1ccccc1)c1ccccc1)OCc1ccccc1	none
O=C(CN1C(=O)NC2(CCOc3ccccc32)C1=O)NCCc1ccc(F)cc1 (stereo not given)	none
COc1ccc(-n2nc(C(=O)NCC(=O)Nc3ccc(F)cc3)c3ccccc3c2=O)cc1	DT40 TDP1 no CPT inconclusive
OCCC1CN(Cc2cc(F)ccc2F)CCN1CCCc1ccccc1 (stereo not given)	none
Cc1cc(C)c2nc(NNC(=O)c3ccc(S(=O)(=O)N4CC(C)CC(C)C4)cc3)sc2c1 (stereo not given)	TGFb SMAD3 inh inconclusive, DT40 TDP1 no CPT 5.8µM, DT40 TDP1 CPT 5.8µM
CCN(CC)C(=O)c1ncn2c1C(=O)N(C)CC2	none (no result: S-ASM inh)
Cc1cccc(NS(=O)(=O)c2ccc(C)c(C(=O)NCC(c3cccs3)N3CCOCC3)c2)c1 (stereo not given)	DT40 TDP1 no CPT 16µM, DT40 TDP1 CPT inconclusive
CCn1cc(C(=O)N2CCN(c3ccc(F)cc3)CC2)c(=O)c2cc(S(=O)(=O)N3CCOCC3)ccc21	TGFb SMAD3 inh inconclusive (no result: S-ASM inh, IL1B secr inh)
CCN(c1ccc(NC(=O)CCc2nc3sc4c(c3c(=O)[nH]2)CCCC4)cc1)C(C)C	TGFb SMAD3 inh inconclusive, DT40 TDP1 no CPT 23µM, DT40 TDP1 CPT 29µM (no result: S-ASM inh)
CCOC(=O)c1c(N)sc(N)c1C(=O)OCC	DT40 TDP1 no CPT 5.2µM, DT40 TDP1 CPT 4.6µM, IL1B secr inh -71
